Consider 14 compounds from publication PMC5540273 (PLoS ONE, 2017).
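Note: KINOMEscan kinase panel screen.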

This assay concerns MARK3. The conditions noted are these: concentration: 1 μM,replicates: in singlicate; n = 1.
Regarding `CSc1nccc(-c2c(-c3ccc(F)cc3)ncn2CCCN2CCOCC2)n1.Cl` [SB-217146], the “%Inh” value was 40%. As for `NC(=O)c1ccc(-c2cc3ncnc(SCC(=O)O)c3s2)cc1`, the “%Inh” value is listed as 0%. Then `COc1cccc(C2=C(Nc3cccc(Cl)c3)C(=O)NC2=O)c1` [SB-341556], with 17%.

Consider `Cn1ccc2ncnc(Oc3ccc(NC(=O)Nc4ccnc(C(F)(F)F)c4)c(Cl)c3)c21`, for which the “%Inh” value worked out at 0%.

`Cc1n[nH]c2cc(Nc3ccnc(Nc4cccc(CN5CCOCC5)c4)n3)ccc12` [GW682569]: the “%Inh” value was 0%. Regarding `COC(=O)c1cccc(NC(=O)NC2CCN(c3ccnc(NCc4ccc(F)cc4)n3)CC2)c1` [GSK1379860], the “%Inh” value is reported as 0%. To `CS(=O)c1ccc(-c2coc3ccc(-c4n[nH]c(=O)o4)cc23)cc1` (centres unmarked) belongs 0%.

Consider `Cc1cccc2c(-c3ccncc3)c(-c3ccc(F)cc3)nn12.Cl` [GW461487], for which the “%Inh” value was determined as 0%. To `FC(F)(F)c1cc(Br)cc(Nc2nccc(-c3cnn4ncccc34)n2)c1` [GW810578] belongs 0%. To `O=C1NCCc2[nH]c(-c3ccncc3)cc21` belongs 25%; to `C[C@@H](Oc1cc(-n2cnc3cc(-c4ccncc4)ccc32)sc1C(N)=O)c1ccccc1Cl` [GSK479719], 1%. To `NC(=O)Nc1sc(-c2ccc(F)cc2)cc1C(N)=O` [GW789449] belongs 0%; to `O=C(Nc1ccc(Oc2ccc3nc(NC(=O)C4CC4)cn3n2)c(F)c1)c1cccn(-c2ccccc2)c1=O`, 29%. As for `Cc1ccc(CC(=O)N2CCc3cc(-c4cn(C)c5ncnc(N)c45)ccc32)cc1` [GSK2634758], the “%Inh” value came to 0%.
